Screening results from PubChem BioAssay.
Only some compounds are listed: those with a hit (about 28% of all), similar ones and a draw of the others.
CYP2C9 inhib: blocks human cytochrome P450 2C9. CYP2C9 Supersomes, luciferin-H conversion, luminescence. inhibition, % at 5 µM. 96,000 compounds, 20% hits;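 active = blocking of liver enzyme CYP2C9 beyond about 50% at 5 µM, limit read from the data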
Target sequence (P11712 whole entry, looked up): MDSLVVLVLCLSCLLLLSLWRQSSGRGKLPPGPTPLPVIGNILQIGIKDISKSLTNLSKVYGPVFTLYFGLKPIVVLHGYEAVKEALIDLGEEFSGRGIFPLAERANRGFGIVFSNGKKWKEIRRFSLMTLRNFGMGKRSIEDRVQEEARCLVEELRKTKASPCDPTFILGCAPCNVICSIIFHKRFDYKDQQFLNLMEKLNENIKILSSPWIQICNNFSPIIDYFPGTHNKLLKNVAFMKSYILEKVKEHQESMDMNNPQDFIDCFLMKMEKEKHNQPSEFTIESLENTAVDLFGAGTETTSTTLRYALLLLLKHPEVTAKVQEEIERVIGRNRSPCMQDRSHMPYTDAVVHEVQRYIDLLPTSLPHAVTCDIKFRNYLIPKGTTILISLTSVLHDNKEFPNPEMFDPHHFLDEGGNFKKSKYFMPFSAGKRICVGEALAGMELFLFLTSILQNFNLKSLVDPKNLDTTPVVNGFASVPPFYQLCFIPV
Plk1 PBD FP: inhibitors of human Plk1 polo box domain binding; P53350; Plk1 PBD phosphopeptide binding, fluorescence polarization; inhibition, %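 (tested at about 20 µM)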; 97,000 compounds, 0.13% hits; AID 693; in the data active = inhibition above about 34%, passing the limit was not always enough
CYP2C9 activ: activators of human CYP2C9. recombinant CYP2C9, luciferin-H conversion, luminescence; stronger effect = higher value; factor 1 = untreated enzyme, 0 = blocked. activation factor at 5 µM. 96,000 compounds, 1.4% hits. P11712. AID 1024;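 active = activation factor of 2 or more for CYP2C9 at a 5 µM dose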;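 also: 0 = sulfaphenazole-blocked wells and 1 = vehicle-only wells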
CYP2C19 activ: cytochrome P450 2C19 (human) activation; activation factor at 5 µM; 96,000 tested, under 10 active; recombinant CYP2C19, luciferin-H EGE luminescence; stronger effect = higher value; 0 = fully inhibited enzyme, 1 = untreated enzyme; P33261;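 active = activation factor of at least 2 at 5 µM in the primary screen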;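 also: 0 = wells with 2.5 mM tranylcypromine and 1 = vehicle-only wells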
CYP2C19 inh: inhibitors of human CYP2C19; P33261; CYP2C19 Supersomes, luciferin-H EGE luminescence, 30 min; inhibition, % at 5 µM; 96,000 compounds, 21% hits; AID 778;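 active = CYP2C19 inhibition above a set limit at 5 µM in the primary screen, cut at about 50% in these data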;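 also: plate controls were negative control wells for no effect and 2.5 mM tranylcypromine positive control for full effect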
PLK1 kinase inh: blocks human PLK1 kinase activity; 97,000 compounds, 0.53% hits; recombinant PLK1 kinase, TR-FRET peptide phosphorylation; inhibition, % at 10 µM;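 active = inhibition of 50% or more in the single-concentration screen; inactive = inhibition below 50%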;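 also: 0% = DMSO max control and 100% = H-89 dihydrochloride min control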
* marks the source's active call; other numbers are inactive results; / = not tested or not shown.

SMILES	CYP2C9 inhib	Plk1 PBD FP	CYP2C9 activ	CYP2C19 activ	CYP2C19 inh	PLK1 kinase inh
Cc1ccc2cc(CN(C)C(=O)C3CCCO3)c(=O)[nH]c2c1 (stereo not given)	-4.4	-3.6	1	1	0.6	-18.1
c1ccc2c(c1)NC(c1ccncc1)n1c-2nc2ccccc21 (stereo not given)	/	-13.1	/	/	/	-12.8
Cc1ccc(-n2nnnc2-c2ccco2)cc1	/	8.7	/	/	/	-12.6
C(=N\n1cnnc1)/c1ccc(N2CCOCC2)s1	19.1	/	0.8	0.4	60.2*	/
Cc1ccccc1-n1c(=O)cc(N2CCN(C(=O)c3ccco3)CC2)[nH]c1=O	/	-3.0	/	/	/	-7.0
Cc1ccccc1NC(=O)c1csc2c1CCCC2	-6.5	5.1	1.1	0.8	20.4	-12.5
Cc1ccc(S(=O)(=O)Cn2nnnc2C(c2ccccc2)N2CCN(c3ncccn3)CC2)cc1 (stereo not given)	93.5*	5.4	0.1	0	98.0*	4.1
COc1ccc(CCNC(=O)C2CCN(S(=O)(=O)c3cc(OC)ccc3OC)CC2)cc1	-49.5	-2.2	1.5	0.7	34.3	-2.0
CCOC(=O)C(NC(=O)c1ccc(F)cc1)(Nc1nnc(C)s1)C(F)(F)F (stereo not given)	-1.7	/	1	0.9	14.4	/
CCOC(=O)CNC(=O)Cn1cnc2c(nnn2-c2cccc(Cl)c2)c1=O	-43.9	-12.2	1.4	0.9	10.0	-7.7
Cc1cc(Cl)ccc1OCC(=O)N/N=C1\CCCc2ccccc21	29.5	-29.0	0.7	0.8	17.2	-7.6
O=C(CCN1CCOCC1)c1ccc2c(c1)OCCO2	/	-26.1	/	/	/	-13.1
COc1cccc(-c2nn(C)c3sc(C(=O)NCc4ccc(C)cc4)cc23)c1	53.7*	-6.5	0.5	0.7	25.5	-12.7
Cc1cc(C)nc(NC(=O)NS(=O)(=O)N2CCCCCC2)n1	-11.6	-6.1	1.1	1.1	-7.2	-12.6
COC(=O)c1sccc1NC(=O)CN1CCN(c2ccc(F)cc2)CC1	53.9*	/	0.5	0.6	39.2	/
COc1cccc(NC(=O)N2CCC(C(N)=O)(N3CCCCC3)CC2)c1	-14.8	-4.2	1.1	1.1	-13.7	65.9*
CCC(C)[C@H](NC(=O)NCC1CCCO1)C(=O)OC (stereo not given in full)	-12.4	-7.4	1.1	1.1	-14.3	-11.7
O=C(CCNS(=O)(=O)c1ccc2c(c1)CCC(=O)N2)NCc1ccc2c(c1)OCO2	41.3	3.1	0.6	1	0.3	-9.1
CCOC(=O)c1c(C)c(C(=O)NCc2cccnc2)c(C)n1C	32.2	20.1	0.7	0.7	28.7	-8.3
Cc1cc(N2CCN(C)CC2)nc2ccc(NC(=O)CCC(=O)NCc3ccco3)cc12	-5.3	-27.0	1.1	1	-4.6	-3.7
COCc1nc2ccccc2n1Cc1ccccc1	32.1	-5.0	0.7	0.2	79.3*	-16.9
CC(C)NC(=O)C1(O)c2ccccc2NC(=O)N1c1ccc(Cl)c(Cl)c1 (stereo not given)	45.8	/	0.5	0.7	26.5	/
N#CCCN(Cc1cccnc1)C(=O)c1ccc(S(=O)(=O)N2CCOCC2)cc1	0.7	-0.5	1	1	3.3	3.0
CCCOc1ccc(N2CC(C(=O)Nc3ncccc3C)CC2=O)cc1 (stereo not given)	69.1*	-6.6	0.3	1	4.3	-5.0
O=C1c2ccccc2C(Nc2ccc(Cl)cn2)N1c1cccnc1 (stereo not given)	24.6	11.9	0.8	0.2	84.7*	-18.2
SMILES	CYP2C9 inhib	Plk1 PBD FP	CYP2C9 activ	CYP2C19 activ	CYP2C19 inh	PLK1 kinase inh
c1ccc(Cn2c(CNc3nc4ccccc4n3CCN3CCOCC3)nc3ccccc32)cc1	91.3*	-13.7	0.1	0.1	89.6*	-18.2
COc1cc(OC)c(C2=NOC(C(=O)N3CCc4ccccc4C3)C2)cc1Cl (stereo not given)	-113.1	-28.0	2.1*	0.4	58.7*	-7.3
Cc1ccnc(NS(=O)(=O)c2ccc(NC(=O)c3c(-c4ccccc4Cl)noc3C)cc2)n1	/	2.0	/	/	/	-7.3
COc1ccc(C2C(C#N)=C(SCC(=O)Nc3ccc(C)cc3)NC3=C2C(=O)CC(C)(C)C3)cc1 (stereo not given)	8.4	34.5	0.9	0.9	7.9	-10.6
O=C(NCc1ccccc1)C(c1ccc(F)cc1)N(Cc1ccco1)C(=O)c1ccccn1 (stereo not given)	23.0	-4.4	0.8	0.4	61.5*	6.1
O=C(CN1CCN(C2CCCCC2)CC1)c1c[nH]c2ccccc12	-7.9	5.9	1.1	0.9	7.0	-5.3
CCOC(=O)c1[nH]c(CSc2nnnn2-c2ccccc2C)c(C(=O)OCC)c1C	54.0*	/	0.5	0.6	36.2	/
CC(C)(C)SCCNC(=O)c1ccc(NS(C)(=O)=O)cc1	20.2	9.9	0.8	1.1	-12.8	-7.8
CCOC(=O)c1ccc(N=Cc2nc(-c3ccccc3)oc2OC(C)=O)cc1	50.1*	8.2	0.5	0.7	31.8	-26.8
CCOC(=O)C1CCCN(C(=O)Cc2c(C(=O)O)[nH]c3ccccc23)C1 (stereo not given)	7.1	1.8	0.9	1	-4.5	-4.2
COc1cccc(C2CC(c3ccccc3OC)n3nc(N)nc3N2)c1 (stereo not given)	11.3	5.6	0.9	0.4	62.9*	-8.4
COc1ccc(Cn2nnnc2C(c2cccs2)N2CCSCC2)cc1 (stereo not given)	58.6*	-31.5	0.4	0.2	82.6*	5.2
COC(=O)c1sc2ccccc2c1-n1cccc1C(=O)C(=O)Nc1ccc(C)cc1	100.4*	-20.3	0	0.6	38.4	-12.3
CCOCCCNC(=O)C(c1ccccc1)N(Cc1ccc2c(c1)OCO2)C(=O)CNC(C)=O (stereo not given)	8.5	-12.7	0.9	0.8	18.9	-10.3
CCc1ccc(NC(=O)CCNS(=O)(=O)c2cccc3nonc23)cc1	55.1*	/	0.4	0.7	27.4	/
CCCc1nc2ccccc2n2cc3c(=O)n(C)c(=O)n(C)c3c12	/	9.8	/	/	/	12.4
Cc1[nH]c2ccc(F)cc2c(=O)c1SC(F)(F)C(F)C(F)(F)F (stereo not given)	55.5*	-3.4	0.4	0.2	79.7*	-1.4
O=S(=O)(c1ccc(Br)s1)N1CCN(c2ncccn2)CC1	61.1*	-20.2	0.4	0.6	37.9	-5.4
O=C(O)C1CCCCC1C(=O)Nc1ccccc1Nc1ccccc1 (stereo not given)	85.7*	-19.8	0.1	0.4	55.7*	-3.6
CCN(CCNC(=O)C1CCN(S(=O)(=O)c2cccc3cccnc23)CC1)c1ccccc1	-198.7	/	3*	0.7	32.5	/
O=S(=O)(Nc1nc2ccccc2nc1NCc1ccco1)c1ccccc1	97.5*	0.9	0	1.2	-20.7	-5.5
CC(O)C(=O)N/N=C/c1cccc(Cl)c1Cl (stereo not given)	-12.1	-18.2	1.1	0.9	7.6	-7.8
Cc1ccc(C(=O)Nc2cc(C(F)(F)F)ccc2N2CCCCC2)cc1[N+](=O)[O-]	26.1	-10.7	0.7	0.5	45.8	-1.7
Cc1nn2c(NCC(C)C)c3c(nc2c1-c1ccccc1)CCC3	17.2	-1.5	0.8	0.9	5.9	-9.9
C=C(C)C1CCC(C)=C1CC(C)(C)/C=N\n1cnnc1 (stereo not given)	63.4*	/	0.4	0.1	85.8*	/
